Screens from PubChem.
Rows were chosen to be rich in hits. Some 9.3% of all compounds tested hit in one or more screens of this group.
Vaccinia Venus: inhibitors of vaccinia virus (Venus reporter). Vaccinia virus Venus reporter expression, fluorescence. Potency, µM (doses to about 36.5 µM), inactives show top-dose activity change, negative = inhibition, usual class: inhibitors. 0.46% of 330,000 active; calls by dose curve; tested in A549 cells; also: potency is read from the fitted curve at half-maximal effect; nearly all actives have a fitted effect of over 30% in size
VACV mCherry inh: vaccinia inhibition (mCherry reporter); Vaccinia virus mCherry reporter infection, fluorescence; Potency, µM (top dose mostly 36.5 µM), inactives show at the highest dose activity change, negative = inhibition, most hits filed as inhibitors; 0.63% of 310,000 active; calls by dose curve; tested in A549 cells; also: potency is read from the fitted curve at half-maximal effect; nearly all actives have a fitted effect of over 35% in size
HCMV antiviral: human cytomegalovirus inhibition. activity change, negative = inhibition, % at 57.5 µM. HFF cells, HCMV-luciferase reporter, 72 h; stronger effect = lower value. 4.5% of 410,000 active; in the data active = activity change below about -60%; inconclusive = no clear call, values can overlap the other calls; inactive = above about -39%
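Two-dose cell screen: HFF monolayers treated with compounds and infected with luciferase-expressing HCMV at 1 PFU/cell, 72 h at 37C, then lysed for luciferase measurement.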
HCV inhibitor: blocks hepatitis C virus; AID 651820; Potency, µM (doses to about 41.8 µM), without a hit: top-dose activity change, negative = inhibition, most hits filed as inhibitors; 3.4% of 340,000 active; Huh7.5.1 HCVcc-Cre infection, luciferase reporter, 44 h; also: potency is read from the fitted curve at half-maximal effect
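Antiviral activity was scored by luciferase reporter output from cells infected with HCVcc-Cre (~0.5 moi) in presence of compound, 44 h infection period, cells seeded 1,000/well 4 h prior.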
FMDV inh: antivirals against foot and mouth disease virus; FMDV antiviral cell-based qHTS; AID 1159524; Potency, µM (titrated, usually from 57.9 µM), for inactives: top-dose activity change, negative = inhibition, actives largely listed as inhibitors; 1.2% of 410,000 active; calls by dose curve; tested in HEK293T cells; also: read-out not given here; potency is read from the fitted curve at half-maximal effect; nearly all actives have a fitted effect of over 45% in size
Sm TGR inh: inhibitors of Schistosoma mansoni thioredoxin glutathione reductase; purified TGR, DTNB reduction, TNB absorbance 405 nm; 3% of 360,000 active; Potency, µM (top dose mostly 114 µM), without a hit: at the highest dose activity change, negative = inhibition, hits mostly inhibitors; Q962Y6; also: potency is read from the fitted curve at half-maximal effect; nearly all actives have a fitted effect of over 60% in size
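Kinetic colorimetric format: TGR-catalysed, NADPH-driven DTNB reduction monitored via TNB absorbance. Enzyme dispensed at 20 nM; compound exposure 15 min at room temperature before reaction start.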
* marks the source's active call; other numbers are inactive results; ! = a repeat was not active. Unless noted, calls follow the shape of the dose curve; as a rule, active = well fitted curve in the direction sought with a large enough effect; inconclusive = small, poorly fitted or top-dose-only effect, or another doubt; inactive = no such curve, though single readings can be large; an effect the other way counts as inactive or inconclusive. % is scaled to controls: 0 for no effect and ±100 for the full control effect.

For CC(C)Cc1nnc(NC(=O)CCC(=O)NCCc2ccc(Cl)cc2)s1 the results were HCMV antiviral -22.0, HCV inhibitor -2.9%, FMDV inh -20.8% and Sm TGR inh 0.5%.
`Cc1noc(C)c1S(=O)(=O)NCC(=O)O` gave Vaccinia Venus 0.0%, VACV mCherry inh inactive, HCMV antiviral -26.8, HCV inhibitor 38.3%, FMDV inh -10.4% and Sm TGR inh 5.2%.
For O=C(CCCCn1c(=O)[nH]c2ccsc2c1=O)N1CCN(c2cccc(Cl)c2)CC1 the results were Vaccinia Venus -19.0%, VACV mCherry inh inconclusive, HCMV antiviral -69.5*, FMDV inh inconclusive and Sm TGR inh -0.6%.
Cc1ccc(NC(=O)c2ccc(CNS(=O)(=O)c3ccc4c(c3)C(C)(C)C(=O)N4C)cc2)cc1F was read as Vaccinia Venus -23.2%, VACV mCherry inh inconclusive, HCMV antiviral -32.0, FMDV inh 25.1µM* and Sm TGR inh -1.0%.
For FC(F)(F)c1cccc(-c2cnc3ccc(C4CC4)nn23)c1 the results were HCMV antiviral -82.0*.
For CCCCc1ccccc1NC(=S)NC1CCCC1 the results were Vaccinia Venus 3.6%, VACV mCherry inh inactive, HCMV antiviral -66.1*, HCV inhibitor -26.3%, FMDV inh 6.8% and Sm TGR inh -1.3%.
CCCc1ccc(NC(=O)C2CCN(c3cnccn3)CC2)cc1 was read as Vaccinia Venus -22.1%, VACV mCherry inh -0.4%, HCMV antiviral -64.0*!, HCV inhibitor inconclusive, FMDV inh -15.7% and Sm TGR inh 7.1%.
Screening O=C(NCc1ccc(F)cc1Cl)C1CC(=O)N(C2CCCCCCC2)C1 (configuration not stated) returned HCMV antiviral -7.6, HCV inhibitor 10.6%, FMDV inh 17.4% and Sm TGR inh 6.4%.
CCOC(=O)C1=CN(CC)S(=O)(=O)NC1CC (configuration not stated) was read as Vaccinia Venus -14.4%, VACV mCherry inh -18.4%, HCMV antiviral -9.7, HCV inhibitor 0.3% and FMDV inh -10.3%.
COc1ccc(N/C=C(\C#N)c2nc3ccccc3n2C)c(OC)c1 was read as HCMV antiviral -26.1, HCV inhibitor 5.01µM*, FMDV inh -9.1% and Sm TGR inh -2.6%.
Screening C/C(=N\NC(=O)c1cccc2ccccc12)c1ccccn1 returned Vaccinia Venus -10.3%, VACV mCherry inh inconclusive, HCMV antiviral -96.2*, HCV inhibitor 5.01µM*, FMDV inh -6.0% and Sm TGR inh 0.0%.
CCOC(=O)CSC1=N/C(=C\c2cccnc2)C(=O)N1c1ccc(OC)cc1 was read as Vaccinia Venus -0.2%, VACV mCherry inh -13.8%, HCMV antiviral -19.4, HCV inhibitor 4.8%, FMDV inh -18.1% and Sm TGR inh -16.1%.
CC(=O)c1ccc(S(=O)(=O)NCc2cccnc2)cc1 was read as HCMV antiviral 14.0, HCV inhibitor -3.1%, FMDV inh 20.0% and Sm TGR inh 0.8%.
Screening CCN(CC)S(=O)(=O)c1cccc(NC(=O)COc2ccc(F)cc2Br)c1 returned Vaccinia Venus -10.0%, VACV mCherry inh -10.1%, HCMV antiviral -5.7, HCV inhibitor 11.2µM*, FMDV inh inconclusive and Sm TGR inh -2.4%.
`O=C(/C=C/c1ccco1)Nc1cccc(S(=O)(=O)N2CCOCC2)c1` gave Vaccinia Venus -17.6%, VACV mCherry inh -8.7%, HCMV antiviral inconclusive, HCV inhibitor -27.3%, FMDV inh -12.2% and Sm TGR inh -32.7%.
For CC(=O)NC12CC3CC(C)(C1)CC(NC(C)=O)(C3)C2 the results were Vaccinia Venus -16.6%, VACV mCherry inh inactive, HCMV antiviral -68.6*, FMDV inh 11.9% and Sm TGR inh 6.8%.
Clc1ccc(-n2ncc3c(N4CCCC4)ncnc32)cc1 was read as Vaccinia Venus -11.1%, VACV mCherry inh -1.6%, HCMV antiviral -66.1*, HCV inhibitor 41.9%, FMDV inh 10µM* and Sm TGR inh -29.6%.
`O=C(c1ccc2c(c1)OCO2)C1CCCN(Cc2cc(F)ccc2-n2cccn2)C1` (configuration not stated) gave Vaccinia Venus 6.4%, VACV mCherry inh 10.1%, HCMV antiviral 31.2, HCV inhibitor 7.9%, FMDV inh 0.9% and Sm TGR inh 14.1%.
For O=C1C(Cl)=C(NC2CCCCC2)C(=O)N1c1ccc(Cl)cc1 the results were Vaccinia Venus -8.7%, VACV mCherry inh inactive, HCMV antiviral 84.1, HCV inhibitor 7.8%, FMDV inh 22.3% and Sm TGR inh 4.0%.
Screening CS(=O)(=O)N1CCC(C(=O)Nc2ccc(C(F)(F)F)cc2)CC1 returned Vaccinia Venus -12.8%, VACV mCherry inh inactive, HCMV antiviral -4.8, HCV inhibitor -2.8%, FMDV inh -7.6% and Sm TGR inh 0.3%.
Screening Cc1cccc(N2CCN(C(=S)Nc3ccc4nc5n(c(=O)c4c3)CCCCC5)CC2)c1C returned Vaccinia Venus -12.0%, VACV mCherry inh -11.8%, HCMV antiviral 73.1, HCV inhibitor 6.31µM*, FMDV inh inconclusive and Sm TGR inh -0.8%.
O=C(O)c1cccc(Cn2c(Cl)c(/C=N/Nc3ccccc3)sc2=O)c1 was read as Vaccinia Venus 8.0%, VACV mCherry inh -16.2%, HCV inhibitor inconclusive, FMDV inh 8.2% and Sm TGR inh 3.55µM*.
Cc1ccc(NC(=O)C2c3ccccc3Oc3ccccc32)nc1 was read as Vaccinia Venus -7.1%, VACV mCherry inh inactive, HCMV antiviral inconclusive, HCV inhibitor 1.2%, FMDV inh 1.6% and Sm TGR inh 12.3%.
O=C(/C=C/c1ccccc1F)c1cccc([N+](=O)[O-])c1 was read as Vaccinia Venus -1.5%, VACV mCherry inh -8.3%, HCMV antiviral 28.1, HCV inhibitor 15.4%, FMDV inh 13.9% and Sm TGR inh inconclusive.
`Cc1c(NC=C(C#N)C#N)c(=O)n(-c2ccccc2)n1C` gave Vaccinia Venus -5.0%, VACV mCherry inh -12.7%, HCMV antiviral 48.3, HCV inhibitor 17.5%, FMDV inh 1.8% and Sm TGR inh 0.0%.
`CC(NC(=O)/C=C/c1ccco1)c1nc2ccccc2n1Cc1cccc(Cl)c1` (configuration not stated) gave Vaccinia Venus -21.9%, VACV mCherry inh -11.5%, HCMV antiviral -26.3, HCV inhibitor inconclusive, FMDV inh inconclusive and Sm TGR inh 14.1µM*.
For Cc1ccc(/C=C2\C(=O)NC(=O)N(Cc3ccccc3Cl)C2=O)o1 the results were HCMV antiviral 125.2, HCV inhibitor -0.3%, FMDV inh 31.6µM* and Sm TGR inh inconclusive.
Screening Cc1ccc(S(=O)(=O)N2CCCCC2)cc1NC(=O)Cn1ncc(Cl)c(Cl)c1=O returned HCMV antiviral -96.7*, HCV inhibitor 0.708µM* and FMDV inh 20µM*.
For CC(C)CC1NC(=S)N(Cc2ccccc2)C1=O (configuration not stated) the results were HCMV antiviral -100.1*, HCV inhibitor inconclusive, FMDV inh 11.1% and Sm TGR inh 6.8%.
